Only some compounds are listed: those with a hit (about 2.8% of all), similar ones and a draw of the others.
SIRT5 inh – sirtuin-5 (human) deacylase inhibition; Q9NXA8; Purified SirT5, succinyl-peptide AMC, trypsin-coupled fluorescence; inhibition, % at 15 µM; 330,000 compounds, 1.1% hits; in the data active means inhibition above about 15%
PvdQ acylase – P. aeruginosa PvdQ acylase inhibition; purified PvdQ acylase, fluorescence plate reader; AID 488965; inhibition, % at 10 µM; 340,000 compounds, 0.063% hits; in the data active means inhibition above about 30%, passing the limit was not always enough
PglD DTNB – inhibitors of Campylobacter jejuni PglD acetyltransferase; purified PglD enzyme, DTNB colorimetric CoA detection; inhibition, % at 12.5 µM; 360,000 compounds, 0.098% hits; AID 602405; in the data active means inhibition above about 16%, passing the limit was not always enough
FGF22 binding-1 – binders of recombinant human FGF22 by thermal shift; Q9HCT0; SYPRO orange fluorescence; percent of sucrose octasulfate shift, DMSO zero; activity (Tm shift, normalised), % at 9.99 µM; 340,000 compounds, 1.5% hits;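 active means mean Tm shift, scaled 0 neutral to 100 positive control, at about 1.3% or above, every replicate too, limit read from the data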
CDK5 p35 inh – blocks human CDK5/p35 kinase activity. Q00535+Q15078. Recombinant CDK5/p35, ADP-Glo luminescence, 60 min. inhibition, % at 10 µM. 330,000 compounds, 0.01% hits. AID 488839;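 active means highest replicate inhibition of at least 50% and at least 75% of replicates reaching 50%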
Target sequence (Q00535 whole entry, looked up): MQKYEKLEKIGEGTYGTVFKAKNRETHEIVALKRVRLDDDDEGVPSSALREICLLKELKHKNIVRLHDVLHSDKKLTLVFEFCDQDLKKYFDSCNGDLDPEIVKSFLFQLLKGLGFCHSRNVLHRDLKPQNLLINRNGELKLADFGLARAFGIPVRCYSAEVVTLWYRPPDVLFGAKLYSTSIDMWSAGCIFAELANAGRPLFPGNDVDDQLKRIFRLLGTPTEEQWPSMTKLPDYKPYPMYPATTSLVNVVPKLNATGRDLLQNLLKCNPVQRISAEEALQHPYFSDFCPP
Target sequence (Q15078 whole entry, looked up): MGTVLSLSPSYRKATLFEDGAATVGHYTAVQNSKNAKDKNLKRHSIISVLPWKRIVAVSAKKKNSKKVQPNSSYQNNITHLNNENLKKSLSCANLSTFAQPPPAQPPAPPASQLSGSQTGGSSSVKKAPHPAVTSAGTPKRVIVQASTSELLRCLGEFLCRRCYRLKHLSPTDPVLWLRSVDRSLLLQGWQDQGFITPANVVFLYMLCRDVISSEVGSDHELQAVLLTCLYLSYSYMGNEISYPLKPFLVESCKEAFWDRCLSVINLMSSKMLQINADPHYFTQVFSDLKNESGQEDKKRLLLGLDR
dFosB act – enhances mouse delta FosB homodimer DNA binding | purified delta FosB, TAMRA-CDK5 oligo fluorescence polarization; percent of positive-control signal above neutral wells | activation, % at 25 µM | 340,000 compounds, 0.99% hits | AID 493131;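 active means mean activation above about 17%, with every replicate also reaching it, limit read from the data, passing the limit was not always enough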
FGF22 binding-2 – binds human FGF22 shifting its melting temperature. thermal shift activity, °C (ΔTm) at 38 µM. 1,000 compounds, 2% hits. recombinant FGF22 thermal shift, SYPRO orange fluorescence. shares compounds with FGF22 binding-1;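 active means fitted rise in melting shift crosses a set limit at or below the top valid dose tested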
FGF22 TSA DP – binds human FGF22 shifting its melting temperature; shares compounds with FGF22 binding-1; Thermal shift assay, SYPRO orange, melting temperature shift; Tm shift (activity), % at 38 µM; 50 tested, under 10 active; AID 743017;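 active means compounds whose fitted dose curve of melting temperature shift rises past a set threshold within the tested doses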
SYPRO no-protein – counter-screen for FGF22 binders: compound-only thermal shift, no protein; AID 743019; AC50, µM (titrated, usually from 38 µM); compound-only SYPRO orange thermal shift counter-screen; 1,000 compounds, 2% hits; shares compounds with FGF22 binding-1;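 active means rising signal whose fitted curve reaches the 0.54 level within the top valid dose, showing a melting point, actives reach about 13 µM in these data; inactive means the rest, including activity in the opposite direction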; further: value is where the raw curve crosses a fixed level and not half-maximal
Numbers stand for hits; ! = not active in a repeat.

For CCCNC(=O)N1C[C@@H]2[C@H](c3ccccc31)[C@H](CO)N2Cc1ccc(F)cc1 the results were SIRT5 inh inactive, PglD DTNB inactive, FGF22 binding-1 1.3, FGF22 binding-2 inactive and SYPRO no-protein inactive.
N#Cc1cccc(-c2ccc3c(c2)[C@H]2[C@H](CCN2S(=O)(=O)c2ccccc2)[C@@H](CO)N3)c1 was read as SIRT5 inh inactive, PglD DTNB inactive and FGF22 binding-1 inactive.
Screening CCCNC(=O)C[C@@H]1CC[C@@H]2[C@H](COC[C@H](O)CN2C(=O)Nc2ccccc2OC)O1 returned SIRT5 inh inactive, PglD DTNB inactive and FGF22 binding-1 inactive.
O=C(C[C@H]1CC[C@@H]2[C@H](COC[C@@H](O)CN2C(=O)c2cccnc2)O1)Nc1ccc(-c2ccccc2)cc1 was read as PglD DTNB inactive and FGF22 binding-1 inactive.
COCC(=O)Nc1ccc2c(c1)OC[C@H](C)N(Cc1cccc(F)c1)C[C@@H](C)[C@@H](OC)CN(C)C2=O was read as SIRT5 inh inactive, PglD DTNB inactive and FGF22 binding-1 inactive.
CCOc1cccc(CN(CC)CC2CCCN(CCc3cccc(OC)c3)C2)c1O (configuration not stated) was read as SIRT5 inh inactive, PvdQ acylase inactive, PglD DTNB inactive, FGF22 binding-1 inactive, CDK5 p35 inh inactive and dFosB act inactive.
Screening C[C@@H]1CN([C@H](C)CO)C(=O)c2cc(N(C)C)ccc2O[C@@H]1CN(C)CC1CCCCC1 returned SIRT5 inh inactive, PglD DTNB inactive, FGF22 binding-1 1.4, FGF22 binding-2 inactive and SYPRO no-protein inactive.
Screening C[C@@H]1CN([C@H](C)CO)C(=O)Cc2cc(NC(=O)C3CC3)ccc2O[C@H]1CN(C)S(=O)(=O)c1cn(C)cn1 returned SIRT5 inh inactive, PglD DTNB inactive, FGF22 binding-1 1.3, FGF22 binding-2 inactive and SYPRO no-protein inactive.
CC1(C(=O)O)CCN1C(=O)c1ccccc1F (configuration not stated) was read as PglD DTNB inactive, FGF22 binding-1 21.8, FGF22 binding-2 inactive and SYPRO no-protein inactive.
Screening N#C[C@H]1[C@@H](c2ccc(C#CCC3CCCC3)cc2)[C@H](CO)N1C(=O)CN1CCOCC1 returned SIRT5 inh inactive, PglD DTNB inactive, FGF22 binding-1 19.2, FGF22 binding-2 inactive and SYPRO no-protein inactive.
COc1ccc(-c2csc(NC(=O)CN3C(=O)C4CCCCC4C3=O)n2)c(OC)c1 (configuration not stated) was read as SIRT5 inh inactive, PvdQ acylase inactive, PglD DTNB inactive, FGF22 binding-1 1.6, CDK5 p35 inh inactive, dFosB act inactive, FGF22 binding-2 inactive and SYPRO no-protein 10.1µM.
`Cc1ccc(S(=O)(=O)NCc2cccnc2)cc1C` gave SIRT5 inh inactive, PvdQ acylase inactive, PglD DTNB inactive, FGF22 binding-1 3.2, CDK5 p35 inh inactive, dFosB act inactive, FGF22 binding-2 inactive and SYPRO no-protein inactive.
For C[C@@H](NC(=O)C[C@H]1CC[C@H](NC(=O)Nc2ccc3c(c2)OCO3)[C@@H](CO)O1)c1ccccc1 the results were SIRT5 inh inactive, PglD DTNB inactive and FGF22 binding-1 inactive.
Screening COc1ccccc1-c1cn(CC[C@@H]2CC[C@@H](NC(=O)C3CCOCC3)[C@@H](CO)O2)nn1 returned SIRT5 inh inactive, PglD DTNB inactive and FGF22 binding-1 inactive.
Screening COc1ccc2c3c([nH]c2c1)[C@H](CO)N(C(=O)C1CC1)CC31CN(S(C)(=O)=O)C1 returned SIRT5 inh inactive and FGF22 binding-1 inactive.
Screening O=C(c1cccnc1)N1CCCCN2[C@H](CO)[C@@H](c3ccc(C#Cc4ccccn4)cc3)[C@H]2C1 returned SIRT5 inh inactive, PglD DTNB inactive and FGF22 binding-1 inactive.
Screening Cc1noc(C)c1S(=O)(=O)N(C)C[C@H]1Oc2ccc(NS(=O)(=O)c3cccs3)cc2C(=O)N([C@@H](C)CO)C[C@H]1C returned SIRT5 inh inactive, PglD DTNB inactive, FGF22 binding-1 2.1, FGF22 binding-2 inactive and SYPRO no-protein inactive.
Screening CCOCCn1c(=NC(=O)/C=C/c2ccccc2Cl)sc2cc(NC(C)=O)ccc21 returned PvdQ acylase inactive, CDK5 p35 inh inactive and dFosB act inactive.
Screening COc1ccc2nc(NC(=O)CCc3cc(OC)c(OC)c(OC)c3)sc2c1 returned SIRT5 inh inactive, PvdQ acylase inactive, FGF22 binding-1 1.9, CDK5 p35 inh inactive, dFosB act inactive, FGF22 binding-2 inactive and SYPRO no-protein inactive.
`C[C@H]1CN([C@@H](C)CO)C(=O)c2cc(NC(=O)c3ccncc3)ccc2O[C@@H]1CN(C)S(=O)(=O)c1cn(C)cn1` gave SIRT5 inh inactive, PglD DTNB inactive, FGF22 binding-1 1.4, FGF22 binding-2 inactive and SYPRO no-protein inactive.
Screening COc1cc2ccccc2cc1C(=O)OCC(=O)c1c(N)n(C)c(=O)n(C)c1=O returned SIRT5 inh inactive, PvdQ acylase inactive, PglD DTNB inactive, FGF22 binding-1 17.2, CDK5 p35 inh inactive, dFosB act inactive, FGF22 binding-2 inactive and SYPRO no-protein inactive.
For O=C(CCc1ccccc1)c1c(O)cc(O)cc1O the results were PvdQ acylase inactive, PglD DTNB inactive, FGF22 binding-1 21.0, CDK5 p35 inh inactive, dFosB act inactive, FGF22 binding-2 inactive and SYPRO no-protein inactive.
CCCNC(=O)N1CC2(CCN(C(=O)c3cccnc3)CC2)c2c([nH]c3cc(OC)ccc23)[C@@H]1CO was read as SIRT5 inh inactive and FGF22 binding-1 inactive.
Screening COc1ccc(NS(=O)(=O)c2cccc(C(=O)NN=Cc3ccc(OC)c(O)c3)c2)cc1 returned PvdQ acylase inactive, PglD DTNB inactive, FGF22 binding-1 34, CDK5 p35 inh inactive, dFosB act inactive, FGF22 binding-2 inactive and SYPRO no-protein inactive.
For C[C@H]1CN([C@@H](C)CO)C(=O)c2cccc(N(C)C)c2O[C@@H]1CN(C)C(=O)NC1CCCCC1 the results were SIRT5 inh inactive, PglD DTNB inactive and FGF22 binding-1 inactive.
Screening Cc1[nH]c(=O)[nH]c(=O)c1S(=O)(=O)Nc1cccc([N+](=O)[O-])c1C returned SIRT5 inh inactive, PvdQ acylase inactive, PglD DTNB inactive, FGF22 binding-1 4.6, CDK5 p35 inh inactive, dFosB act inactive, FGF22 binding-2 inactive and SYPRO no-protein inactive.

Screening results from PubChem BioAssay.
